In PubChem BioAssay (NCI) one finds growth data, which are given here for 8 molecules.

The panel holds about 83,000 compounds, 20% with a hit somewhere; the sample as a whole holds those more often.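 96-well plates, one dose, 48 hours. Percent growth reported; active if below 10.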 A number with no mark means an inactive call. The source made the active and inactive calls.

Test in all cases: NCI-60 one-dose screen, 48 h (100 = growth as untreated, 0 = no growth, -100 = all killed)
One experiment has as its system HCT-15 colon. Particulars: 10 µM unless noted.
A further experiment relates to HT29 colon. Particulars: 10 µM unless noted.
A further experiment relates to SNB-75 CNS. Particulars: 10 µM unless noted.
For the next experiment, the system named is SNB-19 CNS. As to conditions: 10 µM unless noted.
The test system of the next experiment is U251 CNS. Particulars: 10 µM unless noted.
The subject of another experiment is PC-3 prostate. Particulars: 10 µM unless noted.
The next experiment has as its system SK-MEL-5 melanoma. As to conditions: 10 µM unless noted.
The test system of the next experiment is UACC-62 melanoma. Particulars: 10 µM unless noted.
The test system of the next experiment is LOX IMVI melanoma. As to conditions: 10 µM.
In another experiment the test system is SK-MEL-28 melanoma. Particulars: 10 µM unless noted.
A further experiment relates to SK-MEL-2 melanoma. Particulars: 10 µM unless noted.
For another experiment, the system named is EKVX NSCLC. As to conditions: 10 µM unless noted.
A further experiment has as its system SN12C renal. As to conditions: 10 µM unless noted.
The next experiment deals with UO-31 renal. Particulars: 10 µM unless noted.
The subject of another experiment is TK-10 renal. Particulars: 10 µM unless noted.
Another experiment deals with ACHN renal. As to conditions: 10 µM unless noted.
The next experiment has as its system CAKI-1 renal. Particulars: 10 µM unless noted.
Another experiment deals with A498 renal. Particulars: 10 µM unless noted.
For the next experiment, the system named is CCRF-CEM leukemia. As to conditions: 10 µM unless noted.
For the next experiment, the system named is MOLT-4 leukemia. As to conditions: 10 µM unless noted.

Regarding `CCOC(=O)/C(C#N)=C\c1c[nH]c2ccccc12`, the growth is 93.8% in the experiment on HCT-15 colon; 105% in the experiment with HT29 colon; 85.9% in the experiment on SNB-75 CNS; 97.6% in the experiment with SNB-19 CNS; 98.1% in the experiment with U251 CNS; 99.1% with PC-3 prostate. For the same molecule, the growth was 106% in the experiment with SK-MEL-5 melanoma; 85.2% in the experiment on UACC-62 melanoma; 93.2% in the experiment on LOX IMVI melanoma; 206% in the experiment on SK-MEL-28 melanoma; 105% in the experiment on SK-MEL-2 melanoma; 75.7% in the experiment on EKVX NSCLC. The growth with SN12C renal is 90.5%; with UO-31 renal it was 69.6%; in the experiment with TK-10 renal it was 221%; with ACHN renal it was 85.1%; with CAKI-1 renal, 30.8%; with A498 renal it was 153%. Further, the growth in the experiment with CCRF-CEM leukemia is 108%; in the experiment with MOLT-4 leukemia, 81.6%.
Take `CN1CCN(C(=S)S)CC1`: the growth was 100% in the experiment with HCT-15 colon; 75.5% in the experiment with HT29 colon; 105% in the experiment with SNB-75 CNS; 103% with SNB-19 CNS; 102% in the experiment with U251 CNS; 98.4% in the experiment with PC-3 prostate. Also, the growth in the experiment with SK-MEL-5 melanoma is 111%; in the experiment with UACC-62 melanoma, 101%; in the experiment on LOX IMVI melanoma it was 87.9%; in the experiment on SK-MEL-28 melanoma, 115%; in the experiment on SK-MEL-2 melanoma, 114%; in the experiment with EKVX NSCLC, 106%. Further, the growth in the experiment on SN12C renal was 108%; with UO-31 renal, 98.4%; in the experiment on TK-10 renal, 111%; with ACHN renal, 105%; with CAKI-1 renal, 99.5%; in the experiment with A498 renal, 118%. The results for the growth with CCRF-CEM leukemia and in the experiment with MOLT-4 leukemia were 89% and 105%, respectively.
Consider `CCCCN(C=S)CCCC`, for which the growth was 98.1% in the experiment on HCT-15 colon; 102% in the experiment with HT29 colon; 87.4% in the experiment with SNB-75 CNS; 94.3% in the experiment on SNB-19 CNS; 90.3% in the experiment with U251 CNS; 91.5% with PC-3 prostate. The growth was 101% with SK-MEL-5 melanoma; 96.4% with UACC-62 melanoma; 106% with LOX IMVI melanoma; 96.2% in the experiment with SK-MEL-28 melanoma; 91.8% in the experiment on SK-MEL-2 melanoma; 103% in the experiment on EKVX NSCLC. For the same molecule, the growth was 97.5% in the experiment on SN12C renal; 93.5% in the experiment with UO-31 renal; 98.4% in the experiment with TK-10 renal; 95.7% in the experiment with ACHN renal; 95.2% with CAKI-1 renal; 91.4% in the experiment on A498 renal. Besides, the growth was 95.7% with CCRF-CEM leukemia and 91.4% in the experiment on MOLT-4 leukemia.
Take `O=C(O)C1CCCN1C(=O)OCc1ccccc1` (stereo not given): the growth in the experiment on HCT-15 colon is 108%; in the experiment with HT29 colon it was 97.6%; with SNB-75 CNS it was 81.6%; with SNB-19 CNS, 104%; in the experiment on U251 CNS, 108%; in the experiment with PC-3 prostate, 108%. Moreover, the growth was 104% with SK-MEL-5 melanoma; 109% in the experiment with UACC-62 melanoma; 88.4% in the experiment with LOX IMVI melanoma; 105% in the experiment with SK-MEL-28 melanoma; 94.7% in the experiment on SK-MEL-2 melanoma; 117% in the experiment with EKVX NSCLC. In addition, the growth is 103% with SN12C renal; 80.9% in the experiment on UO-31 renal; 106% in the experiment on TK-10 renal; 109% in the experiment on ACHN renal; 94.6% in the experiment with CAKI-1 renal; 108% with A498 renal. Besides, the growth with CCRF-CEM leukemia was 112%; in the experiment with MOLT-4 leukemia it was 96.2%.
For the molecule `Cc1cc2c(C(C)C)c(O)c(O)c(C=Nc3ccccc3[N+](=O)[O-])c2c(O)c1-c1c(C)cc2c(C(C)C)c(O)c(O)c(C=Nc3ccccc3[N+](=O)[O-])c2c1O`, the growth in the experiment with HCT-15 colon is 80.2%; in the experiment on HT29 colon, 93%; in the experiment with SNB-75 CNS, 78%; in the experiment with SNB-19 CNS it was 43.9%; in the experiment with U251 CNS it was 54.2%; in the experiment on PC-3 prostate it was 65.1%. Also, the growth with SK-MEL-5 melanoma was 96.2%; in the experiment on UACC-62 melanoma, 96.5%; in the experiment with LOX IMVI melanoma it was 81.3%; in the experiment with SK-MEL-28 melanoma it was 98.3%; with SK-MEL-2 melanoma, 96.6%; in the experiment on EKVX NSCLC, 60.7%. Also, the growth in the experiment on SN12C renal was 84.9%; in the experiment on UO-31 renal, 84%; in the experiment with TK-10 renal it was 84.2%; with ACHN renal it was 83.3%; with CAKI-1 renal, 88%; in the experiment on A498 renal it was 101%. The growth in the experiment with CCRF-CEM leukemia is 35%; in the experiment on MOLT-4 leukemia it was 26.2%.
As to `COc1cc(C(=O)N2CCN(c3ccccc3)CC2)c2ccccc2n1`, the growth is 18.3% in the experiment on HCT-15 colon; -19% (active) in the experiment on HT29 colon; 20.9% with SNB-75 CNS; 28.4% in the experiment on SNB-19 CNS; 11.1% in the experiment with U251 CNS; 35.5% with PC-3 prostate. The growth in the experiment with SK-MEL-5 melanoma is 16.8%; in the experiment on UACC-62 melanoma it was 32.6%; in the experiment with LOX IMVI melanoma, 16.5%; in the experiment on SK-MEL-28 melanoma it was 54.6%; in the experiment on SK-MEL-2 melanoma, 3.61% (active); in the experiment with EKVX NSCLC, 51.6%. The growth was 36.8% in the experiment on SN12C renal; 44.9% in the experiment on UO-31 renal; 57.1% in the experiment with TK-10 renal; 60.6% in the experiment on ACHN renal; 36.2% in the experiment with CAKI-1 renal; 32.3% in the experiment on A498 renal. Besides, the growth in the experiment on CCRF-CEM leukemia is 29.3%; with MOLT-4 leukemia it was 29.9%.
Regarding `CCOP(=O)(NC(c1ccccc1)c1ccccc1)OCC`, the growth with HCT-15 colon was 117%; in the experiment with HT29 colon, 107%; in the experiment with SNB-75 CNS, 88.7%; in the experiment on SNB-19 CNS it was 102%; in the experiment with U251 CNS it was 105%; in the experiment with PC-3 prostate it was 82.6%. Also, the growth in the experiment on SK-MEL-5 melanoma was 105%; in the experiment with UACC-62 melanoma it was 114%; with LOX IMVI melanoma, 93.1%; in the experiment on SK-MEL-28 melanoma, 106%; in the experiment on SK-MEL-2 melanoma, 109%; in the experiment with EKVX NSCLC it was 109%. Besides, the growth in the experiment with SN12C renal was 146%; in the experiment with UO-31 renal it was 84.4%; in the experiment with TK-10 renal it was 112%; with ACHN renal, 103%; with CAKI-1 renal, 93%; with A498 renal, 102%. The growth was 103% with CCRF-CEM leukemia and 106% with MOLT-4 leukemia.
Regarding `Nc1ccc2ccccc2c1-c1c(N)ccc2ccccc12`, the growth in the experiment on HCT-15 colon is 30.7%; in the experiment with HT29 colon, 7.41% (active); with SNB-75 CNS, 42.7%; with SNB-19 CNS, 44.1%; with U251 CNS it was 21.5%; with PC-3 prostate, 31.2%. Further, the growth in the experiment with SK-MEL-5 melanoma was 25.5%; in the experiment on UACC-62 melanoma it was 24.9%; in the experiment with LOX IMVI melanoma, 36.8%; in the experiment on SK-MEL-28 melanoma, 56.4%; with SK-MEL-2 melanoma, 15.5%; in the experiment with EKVX NSCLC, 36.5%. In addition, the growth was 37% in the experiment with SN12C renal; 40.8% in the experiment on UO-31 renal; 34.9% with TK-10 renal; 38.8% in the experiment with ACHN renal; 28.6% with CAKI-1 renal; 14.6% with A498 renal. For the same molecule, the growth was 12.9% in the experiment with CCRF-CEM leukemia and 17.4% with MOLT-4 leukemia.
